This excerpt belongs to a sample that is enriched for hits.
MARV entry inh: Marburg virus entry inhibition; Marburg virus pseudotyped entry inhibition, cell reporter; Potency, µM (doses to about 37.8 µM), without a hit: at the top dose activity change, negative = inhibition, most hits filed as inhibitors; actives 1.8% (n = 300,000); AID 540276; calls by dose curve; tested in HEK293 cells; also: potency is read from the fitted curve at half-maximal effect; % is scaled to controls: 0 for no effect and ±100 for the full control effect
AMA1-RON2 inh: inhibitors of Plasmodium falciparum AMA1-RON2 interaction | AlphaScreen AMA1-biotinylated RON2 peptide binding | Potency, µM (series often up to 58.2 µM), without a hit: at the top dose activity change, negative = inhibition, hits mostly inhibitors | actives 0.2% (n = 360,000); active = well fitted inhibition curve with a large enough effect; inconclusive = small, poorly fitted or top-dose-only effect; inactive = no such curve, though single readings can be large or run the other way;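 also: potency is read from the fitted curve at half-maximal effect; 0% = vehicle wells and -100% = peptide control; nearly all actives have a fitted effect of over 45% in size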
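AMA1 (3D7) with his tag at 25 nM final met compounds first, then biotinylated RON2 peptide at 25 nM; detection used donor plus acceptor beads, 10 µg/mL apiece, read by AlphaScreen after 30 min at room temperature.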
Shiga inhibitor: Shiga toxin inhibition; Vero cells, Shiga toxin protein synthesis inhibition reporter; inhibition, % at 38.7 µM; actives 9.2% (n = 290,000); in the data active = inhibition mostly above about 28%, no sharp cut-off; inactive = mostly below about 43%; also: 0% is about no effect
Cycloheximide cs: affects cycloheximide protein synthesis inhibition readout, counter-screen; actives 12% (n = 300,000); cell reporter, cycloheximide protein synthesis inhibition counterscreen; max response, %; in the data active = max response mostly above about 13%, no sharp cut-off; inactive = mostly below about 14%; also: read at 38.3 µM for the half of the compounds with a filed dose; 0% is about no effect
Lassa entry inh: inhibitors of Lassa virus binding or cell entry; Lassa virus pseudotype entry inhibition, cell reporter; Potency, µM (series often up to 37.9 µM), for inactives: top-dose activity change, negative = inhibition, most hits filed as inhibitors; actives 1.2% (n = 300,000); calls by dose curve; tested in HEK293 cells; also: potency is read from the fitted curve at half-maximal effect; % is scaled to controls: 0 for no effect and ±100 for the full control effect; nearly all actives have a fitted effect of over 50% in size
Starred values were filed as active, the others as inactive; ? = inconclusive; nt = no result given; + = active, no number; [ ] = remark or other dose.

SMILES	MARV entry inh	AMA1-RON2 inh	Shiga inhibitor	Cycloheximide cs	Lassa entry inh
O=C(/C=C/c1ccccc1)Nc1cccnc1Cl	-13%	-5%	105*	42*	?
Cc1cc(C)nc(N/N=C/c2ccc3c(c2)OCCO3)n1	-3%[46.1 µM]	74%	59*	25*	-10%[46.1 µM]
COC(=O)CNC(=O)COC(=O)c1ccc(OC)c([N+](=O)[O-])c1	14%	11%	2	-3	29%
CSc1nnc2c(n1)OC1(Nc3ccccc3-2)C(=O)Nc2ccccc21 (centres undefined)	-2%	0%	3	-3	7%
O=C(/C=C/c1ccco1)NCc1ccccn1	nt	53%	17	0	nt
N#Cc1c(NC(=O)c2cnn3cccnc23)sc2c1CCCC2	?	-2%	41	14	13%[46.1 µM]
CCCCC(=O)Nc1ccc(NC(=O)c2ccco2)cn1	?	-13%	67	20*	-9%
OC(COCc1ccccc1)CN1CCCCC1 (centres undefined)	nt	6%	-5	11	nt
CCCC12CN3CC(C)(CN(C1)C3c1cn(CC)c3ccccc13)C2=O (centres undefined)	1%[46.1 µM]	nt	nt	nt	-11%[46.1 µM]
CC(C)CCNC(=O)c1csc2c1CCCCC2	19%[46.1 µM]	29%	55*	47*	-1%
C[N+]1(C)[C@@H]2CC[C@H]1CC(OC(=O)C(c1ccccc1)c1ccccc1)C2 (some centres undefined)	nt	-1%	19	-1	nt
COc1ccc(C(=O)N/N=C(\C)c2ccc3c(c2)C2C=CCC2C(c2ccccc2)N3)cc1 (centres undefined)	-5%	-8%	31	20*	?
C/C(=N\NC(=O)c1cc(Cl)ccc1O)c1ccc(Br)s1	?	17%	18	20	-13%
O=C(N/N=C\c1ccc(Cl)s1)c1cccs1	-14%	11%	85	43*	?
CCOC(=O)c1c(C)[nH]c(C(=O)COC(=O)c2ccccn2)c1C	16%	3%	100*	38*	8%
Cc1ccc(NC(=O)CN(C)C(=O)c2ccc3[nH]c4c(c3c2)CC(C)CC4)cc1 (centres undefined)	?	32%[11.6 µM]	nt	nt	?
COc1ccc(CNc2ccc3c(c2)nc(C)n3C)cc1OC	nt	0%	58*	44*	nt
NC(=S)NN=C1CCSCC1	?	90%	nt	nt	12%[46.1 µM]
Cc1cccc(C(=O)NN/C=C/C(=O)c2ccccc2)c1	?	71%	56*	31*	-2%
Cc1nc(CC(=O)Nc2cc(Cl)ccc2C)cs1	-2%[46.1 µM]	nt	nt	nt	0%[46.1 µM]
Cn1c(=O)c2c(nc3sccn32)n(C)c1=O	29%	48%	11	20*	6%
O=C1NC[C@H](CCCCN2C[C@H](Cc3ccc(O)cc3)N(CCC3CCCCC3)C(=O)C2=O)N(CCC2CCCCC2)C1=O	nt	-5%	nt	nt	nt
NC(Cc1ccc(F)cc1)c1csc(Nc2cc(Oc3ccccc3)ncn2)n1 (centres undefined)	nt	58%	nt	nt	nt
COc1cc(OC)c(NC(=O)Cn2cccc2)cc1Cl	?	-6%	-9	-2	5%
CS(=O)(=O)N(CC(=O)Nc1cccc(Br)c1)Cc1ccccc1	?	-1%	-4	-2	-26%[46.1 µM]
SMILES	MARV entry inh	AMA1-RON2 inh	Shiga inhibitor	Cycloheximide cs	Lassa entry inh
c1ccc(-c2ccccc2-c2nc(-c3cccnc3)no2)cc1	?	1%	-6	-1	0%
Cc1c(Cl)c([N+](=O)[O-])nn1CC(=O)N1CCCc2ccccc21	7%	-2%	-2	25*	14%
COc1ccc(-c2ccc(CCC(=O)O)n2-c2ccccc2C(F)(F)F)cc1	-6%[46.1 µM]	nt	nt	nt	-22%[46.1 µM]
CCOc1ccc(OCC)c(NS(=O)(=O)c2ccc3c(c2)CCCN3C(C)=O)c1	nt	nt	nt	nt	25%[46.1 µM]
COc1ccc(OCC#CCN2CCCCCC2)cc1	-32%[46.1 µM]	?	30	12*	-2%[46.1 µM]
Cc1cccc(-c2nc(CN3CCN(C(=O)C4CCCO4)CC3)cs2)c1 (centres undefined)	-36%	3%	7	7.6*	?
O=C(N/N=C/c1ccc(F)cc1)c1cc(-c2ccccn2)nc2ccccc12	-13%	17%	nt	nt	-4%
CCCCCNC(=O)c1ccc2c(c1)ncn2-c1ccc(OC)cc1	?	-7%	-7	7	?
CC12CCC(=O)N1C(C(=O)NCCc1ccc(S(N)(=O)=O)cc1)CS2 (centres undefined)	14%	-3%	-21	-2	8%
CCCCn1cnc2c(oc3ccccc32)c1=O	nt	-1%	72*	51*	nt
COc1ccc(CNc2nc3ccccc3n2Cc2ccc(C)cc2)cc1OC	?	3%	-2	-4	?
O=C(Nc1cc(Cl)ccc1-n1cncn1)c1ccc([N+](=O)[O-])s1	-14%	-11%	-23	19*	?
O=C(N/N=C/c1ccccc1C(=O)O)c1ccccc1Br	5%[46.1 µM]	6%	38	7	21%
C=CCNc1ncnc2ccccc12	-5%	-1%	-17	4	1%
Cc1ccnc2nc(C(=O)Nc3nccs3)nn12	10%	5%	29	22*	5%
COc1ccc(NC(=O)C(C)N2Cc3ccccc3C2=O)cc1OC (centres undefined)	nt	nt	nt	nt	1%[46.1 µM]
Cc1cc(Cl)ccc1OCC(=O)N(Cc1sccc1C)C1CCS(=O)(=O)C1 (centres undefined)	-22%[46.1 µM]	nt	nt	nt	-6%[46.1 µM]
Cn1c(C(=O)O)c(CC(=O)N2CCC(Cc3ccccc3)CC2)c2ccccc21	-4%	15%	-16	-6	17%
Cc1ccc(C2(COC(=O)C(C)C)CO2)c(OC(=O)C(C)C)c1 (centres undefined)	nt	5%	13	10*	nt
COc1ccc(/C=N/Nc2ccc(C(=O)O)cc2)c(OC)c1OC	?	-10%	80*	47*	?
COc1ccc(NC(=O)c2cc(C3CCCCN3S(=O)(=O)Cc3ccccc3)on2)c(C)c1 (centres undefined)	nt	8%	nt	nt	nt
Cc1c(NC(=O)c2cc3ccccc3oc2=O)c(=O)n(-c2ccccc2)n1C	25%	-6%	86*	42*	23%
CCOc1ccc(S(=O)(=O)NCc2cccnc2)cc1C(C)C	?	-3%	nt	0	0%
CCCCCc1ccc(OCCC[n+]2ccccc2)c(CCCCC)c1	7.1µM*	-1%	-12	-3	?
CC(=O)c1ccc(OCC(O)Cn2nnc3ccccc32)cc1 (centres undefined)	17%	34%	69	39*	17%
c1ccc(-c2onc3cc4c(cc23)OCCO4)cc1	15%	-5%	+	35*	-1%
O=S(=O)(CCN(CCS(=O)(=O)C(F)(F)F)CC1CCCO1)C(F)(F)F (centres undefined)	?	0%	-3	-1	?
COc1cc(OC)cc(C(=O)Nc2ccccc2C(=O)N2CCCC2)c1	-6%	-4%	60*	30*	3%
C[C@@]12C(=O)N(c3cccc(F)c3)C(=O)N1[C@@H]1c3ccccc3OC[C@@H]1[C@H]2c1ccccc1	nt	-6%	nt	nt	nt
Cc1ccc(NC(=O)CCNC(=O)c2ccco2)cc1	?	-6%	8	11	-3%

Source: PubChem (National Center for Advancing Translational Sciences (NCATS))
